IDE inh = cellular human IDE inhibition | P14735 | HEK cells, FAbetaB cleavage, fluorescence polarization | inhibition, % at 5.59 µM | actives 0.41% (n = 320,000);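 active = percent inhibition above the average of all tested compounds plus 3 SD, set per screening campaign, cut at about 16% in these data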;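 note: IDE supplied by intact live HEK cells; FP after avidin binding of uncleaved biotin substrate so inhibition keeps polarization high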
HDAC3 inh = human HDAC3 inhibition; inhibition, % at 8.3 µM; actives 0.15% (n = 320,000); recombinant HDAC3, fluorogenic peptide/trypsin coupled, fluorescence; in the data active = inhibition above about 26%, passing the limit was not always enough; inconclusive = no clear call, values can overlap the other calls
Target sequence (O15379 whole entry, looked up): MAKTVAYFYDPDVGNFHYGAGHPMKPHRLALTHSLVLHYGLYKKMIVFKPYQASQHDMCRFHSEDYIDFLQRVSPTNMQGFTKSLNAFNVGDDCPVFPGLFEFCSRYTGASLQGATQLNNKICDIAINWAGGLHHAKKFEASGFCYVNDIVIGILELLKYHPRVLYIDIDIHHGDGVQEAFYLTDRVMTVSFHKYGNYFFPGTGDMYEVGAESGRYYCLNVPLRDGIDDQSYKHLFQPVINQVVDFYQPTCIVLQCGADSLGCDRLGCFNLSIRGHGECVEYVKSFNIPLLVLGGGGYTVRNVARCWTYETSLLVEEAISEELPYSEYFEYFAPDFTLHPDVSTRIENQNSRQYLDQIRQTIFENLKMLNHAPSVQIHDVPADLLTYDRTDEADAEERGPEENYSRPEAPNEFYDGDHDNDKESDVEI
LANA-H2A inh = blocks KSHV LANA binding to histone H2A/H2B; inhibition, % (concentration not given with the values); cell-free LANA-H2A/H2B peptide, fluorescence polarization; actives 0.6% (n = 320,000); in the data active = inhibition mostly above about 10%, no sharp cut-off; inactive = mostly below about 6.7%
IDE act = IDE (human) activation, cell-based | activation, % at 5.96 µM | P14735 | HEK cells, FAbeta-B cleavage, fluorescence polarization; 0% vehicle, 100% cell-free pure enzyme wells | actives 0.073% (n = 340,000);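 active = activation above the mean of all tested compounds plus 3 SD, set per screening campaign, cut at about 17% in these data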
Each line names hits and unclear results; the compound was inactive in the other large screens; ! = a repeat was not active. An excerpt weighted towards active compounds, which were near 1.1% of everything screened.

Oc1ccccc1CNc1cnc2ccccc2c1	LANA-H2A inh 20.1
O=C(O)CSc1nc2ccc(C(=O)c3ccccc3)cc2[nH]1	none (no result: IDE inh)
COCCCNc1c2c3c(cccc3[nH]c1=O)C(=O)c1ccccc1-2	LANA-H2A inh 123.5, IDE act 33.3
CC(Sc1nnc(C2CC2)n1C)C(=O)Nc1ccc(N2CCOCC2)cc1 (stereo not drawn)	none (no result: IDE inh, HDAC3 inh, LANA-H2A inh)
COc1ccc(S(=O)(=O)N2CCOC2CNC(=O)C(=O)NCc2ccccc2OC)cc1 (stereo not drawn)	LANA-H2A inh 99.9
O=C(O)CCCCCCCC(=O)O	LANA-H2A inh 30.5!
COc1ccccc1N1CCN(C2CCCN(C(=O)CCc3c(C)noc3C)C2)CC1 (stereo not drawn)	none
CC(C)CN(C(=O)c1ccc(Br)o1)C1CCS(=O)(=O)C1 (stereo not drawn)	HDAC3 inh inconclusive
O=C(NCCc1ccc(Cl)cc1)C1CCC(=O)N1Cc1ccccc1Cl (stereo not drawn)	LANA-H2A inh 13
COc1ccc(N2CSC3=C(C#N)C(c4cccc(OC)c4OC)CC(=O)N3C2)cc1 (stereo not drawn)	HDAC3 inh 55.9
CCN1CCN(C2=CC3=CC(=C(C#N)C#N)CCC3CC2)CC1 (stereo not drawn)	IDE act 34.6 (no result: IDE inh, HDAC3 inh, LANA-H2A inh)
CN(c1ccccc1)S(=O)(=O)c1cccc(NC(=O)CCNC(=O)c2ccc(Cl)cc2)c1	LANA-H2A inh 165.3
CC(=O)c1sc(NC(=O)CN2C(=O)NC3(CCCC3)C2=O)nc1-c1ccccc1	LANA-H2A inh 18
CC[n+]1c(/C=C(\C)OC)sc2ccccc21	none (no result: IDE inh, HDAC3 inh, LANA-H2A inh)
Nc1ccc2cc3[nH]c4cc(N)ccc4c3nc2c1	IDE act 53.2 (no result: IDE inh, HDAC3 inh, LANA-H2A inh)
O=C(O)C(=Cc1cccc([N+](=O)[O-])c1)c1ccc(Cl)cc1	none (no result: IDE inh, HDAC3 inh, LANA-H2A inh)
Cc1cccc(C)c1NC(=O)CNC(=O)C(C)N(C)CC(=O)Nc1ccc(F)cc1 (stereo not drawn)	none (no result: IDE inh, HDAC3 inh, LANA-H2A inh)
O=C(CNS(=O)(=O)c1ccccc1F)NNC(=O)c1ccc(Br)cc1	none (no result: IDE inh, HDAC3 inh, LANA-H2A inh)
COc1ccc(S(=O)(=O)N2CCC(C(=O)NCCC(=O)NCc3ccccc3OC)CC2)cc1	LANA-H2A inh 14.2
Cc1cccc(S(=O)Cc2ccc(C(=O)N3CCOCC3)o2)c1 (stereo not drawn)	none
CCC(C)NCCOCCOc1ccc(Cl)c2ccccc12 (stereo not drawn)	LANA-H2A inh 12.1
S=c1[nH]nc(-c2ccc(Cl)cc2)n1-c1ccc(Cl)cc1	none
Cc1cccc(C)c1NC(=O)CNC(=O)CCC(=O)c1cccs1	none
Cc1cc(C)c(NC(=O)CS)c(Cl)c1	LANA-H2A inh 18.4
COc1ccccc1C(=O)C1Nc2ccccc2-c2nnc(SC)nc2O1 (stereo not drawn)	LANA-H2A inh 20.6
NC(=O)C1CCN(C(=S)c2ccc(-c3ccc(Br)cc3)o2)CC1	LANA-H2A inh 14.1 (no result: IDE act)
Cc1cc(C)c(NC(=O)COc2ccccc2C(=O)Nc2ccc3c(c2)oc2ccccc23)c(C)c1	none
CN(c1ccccc1)S(=O)(=O)c1cccc(NC(=O)CCNC(=O)c2ccccc2)c1	none
CCCn1nc(-c2ccccc2)c2nc3ccccc3nc21	none (no result: IDE act)
CCN1/C(=C/C=C/C=C/c2sc3ccccc3[n+]2CC)Sc2ccccc21	HDAC3 inh 36.0 (no result: IDE act)
Cc1ccc(-c2cc3cccc[n+]3cc2-c2ccc(C)cc2)cc1	none
CCOc1cc(N2CCOCC2)c(OCC)cc1NC(=O)C(NC(=O)c1c(F)cccc1F)C(C)C (stereo not drawn)	none (no result: IDE inh, HDAC3 inh, LANA-H2A inh)
COCCCn1cnnc1SC(C)C(=O)Nc1ccc(S(=O)(=O)N2CCOCC2)cc1 (stereo not drawn)	none
O=S(=O)(NC1=NCCCCC1)c1ccc(Cl)cc1	LANA-H2A inh active
CCCn1c(SCC(=O)NC2CCCCC2)nnc1C1CC1	none
COc1ccccc1/C=C1\SC(=S)N(C(C(=O)O)c2ccccc2)C1=O (stereo not drawn)	none
CC(C)C(=O)Nc1ccc(-c2nc3ccccc3c(=O)o2)cc1	HDAC3 inh 55.6
CCCCC1=CC2=CC(=O)C(C)(OC(=O)CC)C(=O)C2=CN1CCN1CCOCC1 (stereo not drawn)	none (no result: IDE act)
O=C1CC(c2ccc(F)cc2)CC(O)=C1C=NCCN1CCNCC1 (stereo not drawn)	LANA-H2A inh 17.1
COc1ccc(C(=O)N2CCOC2CNC(=O)C(=O)NCc2ccc(F)cc2)cc1 (stereo not drawn)	none
Cc1ccc(C(=O)CSc2nc(N)cc(=O)[nH]2)cc1C	none
O=C1OC(c2ccc(Cl)cc2)=N/C1=C\C=C\c1ccco1	HDAC3 inh inconclusive
O=C(NC(CO)Cc1ccc([N+](=O)[O-])cc1)C(Cl)Cl (stereo not drawn)	LANA-H2A inh 22.0

High-throughput results: PubChem, several laboratories
